We go through 28 compounds from PubChem BioAssay AID1224904 (Broad Institute, 2016).

Out of some 37,000 compounds screened, about 290 (0.78%) were called active. Not shown: some 10% with an inconclusive outcome.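 Rule for the calls: active = mean inhibition of at least 10% in the main channel, exceeding the control channel by a set limit; inconclusive = inhibition of 10% or more but channel gap under a set limit; inactive = mean inhibition below 10%.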 The full list was thinned out, with actives kept by preference.

The nature of this test: DUX4 transcriptional activity inhibition in cells – 293T cells, Gaussia and Italica luciferase, primary screen (AID 1224904).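 For activity change, negative = inhibition: 0% = median of neutral control wells and -100% = median of positive control wells.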 The note with it: 293T-iDUX4 ZSCAN4-Gaussia luciferase reporter, 24 h, stronger effect = lower value, concentration not given here; for Gaussia minus Italica difference: measured here: selective DUX4 reporter inhibition. Background: A reporter such as luciferase makes a cellular process visible.

The mark [1] stands for this setting: measured here: Italica tet-on control reporter.

Regarding `CS(=O)(=O)N1C[C@@H](O)COC[C@@H]2O[C@H](CC(=O)NC3Cc4ccccc4C3)CC[C@H]21`, the activity change, negative = inhibition is 6.74% (inactive) and the Gaussia minus Italica difference was 9.82%. Under setting [1], the activity change, negative = inhibition turned out to be -3.08%.
As to `O=C(C[C@@H]1CC[C@@H]2[C@H](COC[C@H](O)CN2CC2CCOCC2)O1)NCC1CCCCC1`, the activity change, negative = inhibition is 3.21% (inactive) and the Gaussia minus Italica difference is -8.33%. Further, the activity change, negative = inhibition under setting [1] came to 11.5%.
On the same counts, the results for `C[C@H](NC(=O)C[C@@H]1C=C[C@H](NC(=O)CN2CCOCC2)[C@H](CO)O1)c1ccccc1` are 4.92% (inactive), 3.76% and 1.16%.
On the same counts, the results for `CC(C)[C@@H]1COCc2cnnn2CCC[C@H](C)C(=O)N1` are -1.36% (inactive), -0.347% and -1.01%.
On to `CO[C@@H]1CN(C)C(=O)c2cc(NS(=O)(=O)c3cn(C)cn3)ccc2OC[C@@H](C)N(CCC(F)(F)F)C[C@H]1C`, for which the activity change, negative = inhibition was 2.8% (inactive) and the Gaussia minus Italica difference is 0.0206%. The activity change, negative = inhibition under setting [1] came out at 2.78%.
For the compound `COCC(=O)N[C@@H]1C=C[C@@H](CC(=O)N2CCCCC2)O[C@@H]1CO`, the activity change, negative = inhibition is 6.06% (inactive) and the Gaussia minus Italica difference is 7.14%. Moreover, the activity change, negative = inhibition under setting [1] worked out at -1.08%.
On the same counts, the results for `COC(=O)[C@@H]1[C@@H](CO)[C@@H]2Cn3c(ccc(-c4ccccc4F)c3=O)[C@@H]2N1CC1CCOCC1` are -4.32% (inactive), -12.8% and 8.44%.
For `CNC(=O)C[C@@H]1CC[C@H]2[C@H](COc3ccc(NC(=O)C4CC4)cc3C(=O)N2C)O1`, in that order: 2.13% (inactive), 2.15% and -0.014%.
For `O=C(C[C@@H]1CC[C@H]2[C@@H](COC[C@@H](O)CN2C(=O)Nc2ccc(Cl)cc2)O1)NC1Cc2ccccc2C1`, in that order: 3.16% (inactive), -7.28% and 10.4%.
As to `COc1ccc2c3c([nH]c2c1)[C@H](CO)N(C(=O)C1CCOCC1)CC31CN(S(C)(=O)=O)C1`, the activity change, negative = inhibition was -4.43% (inactive) and the Gaussia minus Italica difference turned out to be -5.7%. For the same compound, the activity change, negative = inhibition under setting [1] came out at 1.27%.
For `Cn1cnc(CCNC(=O)C[C@H]2CC[C@H]3[C@@H](COC[C@H](O)CN3C(=O)C3CCCC3)O2)c1`, in that order: 4.42% (inactive), 6.41% and -1.98%.
For the compound `O=C(c1ccncc1)N1CC2(C1)[C@@H](c1ccccc1)[C@H](CO)N2C(=O)c1ccncc1`, the activity change, negative = inhibition is 9.03% (inactive) and the Gaussia minus Italica difference was 8.26%. Further, under setting [1], the activity change, negative = inhibition was 0.77%.
On the same counts, the results for `CCNC[C@@H]1[C@@H](c2ccccc2)[C@@H](CO)N1C(=O)Cc1ccccn1` are -0.0686% (inactive), -0.642% and 0.573%.
Turning to `CC(C)CN(C[C@@H]1N[C@@H](CO)[C@H]1c1ccccc1)C(=O)CN(C)C`, the activity change, negative = inhibition is 0.487% (inactive) and the Gaussia minus Italica difference is -0.462%. For the same compound, the activity change, negative = inhibition under setting [1] was 0.95%.
For `O=C(NCC(F)(F)F)[C@H]1[C@H](CO)[C@H]2Cn3c(ccc(-c4ccncc4)c3=O)[C@H]2N1Cc1ccncc1`, in that order: 5.89% (inactive), 7.77% and -1.87%.
On the same counts, the results for `COc1ccc(NC(=O)N2C[C@H](O)COC[C@@H]3O[C@@H](CC(=O)NCc4ccccc4OC)CC[C@H]32)cc1` are 2.52% (inactive), -0.496% and 3.01%.
Consider `C[C@H](CO)N1C[C@H](C)[C@@H](CN(C)Cc2ccncc2)OCCCC[C@H](C)Oc2ccc(NS(=O)(=O)c3ccc(Cl)cc3)cc2C1=O`, for which the activity change, negative = inhibition is 1.79% (inactive) and the Gaussia minus Italica difference was determined as -7.04%. Moreover, the activity change, negative = inhibition under setting [1] came to 8.83%.
On the same counts, the results for `C[C@@H]1CN([C@@H](C)CO)C(=O)c2c(c3ccccc3n2C)-c2ccccc2CO[C@H]1CN(C)Cc1cccc(C(=O)O)c1` are -0.025% (inactive), 8.28% and -8.31%.
On the same counts, the results for `C[C@H](CO)N1C[C@H](C)[C@H](CN(C)C(=O)CCN(C)C)OCc2ccccc2-c2c(n(C)c3ccccc23)C1=O` are 0.0892% (inactive), -6.23% and 6.32%.
Take `CCC(=O)N1C[C@@H](O)COC[C@H]2O[C@H](CC(=O)NCC3CCCCC3)CC[C@@H]21`: the activity change, negative = inhibition was 1.84% (inactive) and the Gaussia minus Italica difference is 1.57%. The activity change, negative = inhibition under setting [1] was found to be 0.272%.
On to `CCC(=O)N1CC2(C1)[C@@H](c1ccc(-c3ccc(C#N)cc3)cc1)[C@H](CO)N2C(C)=O`, for which the activity change, negative = inhibition is 10.1% (inactive) and the Gaussia minus Italica difference was 11.4%. Moreover, the activity change, negative = inhibition under setting [1] came to -1.24%.
On to `CCCNC(=O)C[C@H]1CC[C@H]2[C@H](COc3ccc(NC(=O)CC)cc3C(=O)N2C)O1`, for which the activity change, negative = inhibition was 2.97% (inactive) and the Gaussia minus Italica difference is 4.79%. Besides, the activity change, negative = inhibition under setting [1] is -1.81%.
On the same counts, the results for `CN1C(=O)c2cc(NC(=O)c3ccc(Cl)cc3)ccc2OC[C@@H]2O[C@@H](CC(=O)O)CC[C@H]21` are 3.27% (inactive), 0.834% and 2.43%.
For `COc1ccccc1CN1CC[C@@H]2[C@@H](CO)Nc3ccc(C#Cc4ccccc4)cc3[C@@H]21`, in that order: -0.512% (inactive), -16.5% and 16%.
Take `COc1cccc(CNC(=O)C[C@@H]2CC[C@H]3[C@@H](COc4ccc(NC(=O)c5cccs5)cc4C(=O)N3C)O2)c1`: the activity change, negative = inhibition was -0.0474% (inactive) and the Gaussia minus Italica difference was 2.66%. The activity change, negative = inhibition under setting [1] is -2.71%.
Consider `O=C(C[C@@H]1CC[C@@H]2[C@H](COC[C@H](O)CN2S(=O)(=O)c2ccc(F)cc2)O1)NCc1ccc(Cl)c(Cl)c1`, for which the activity change, negative = inhibition was -7.18% (inactive) and the Gaussia minus Italica difference was found to be 5.22%. Further, the activity change, negative = inhibition under setting [1] was -12.4%.
Regarding `COc1ccc(S(=O)(=O)N2CCCCN3[C@H](CO)[C@@H](c4ccc(C#CC(C)C)cc4)[C@H]3C2)cc1`, the activity change, negative = inhibition was -31.7% (active) and the Gaussia minus Italica difference was -28%. Further, the activity change, negative = inhibition under setting [1] is -3.69%.
On the same counts, the results for `C[C@H](NC(=O)C[C@@H]1CC[C@@H]2[C@H](COC[C@@H](O)CN2Cc2cc(F)ccc2F)O1)c1ccccc1` are 0.118% (inactive), -1.81% and 1.93%.
